target: T1, GST-Dm-Relish (Drosophila melanogaster, UniProt Q94527 99-473); experiment: protein-binding microarray (PBM); PBM: ~300 nM protein, 6 mM HEPES pH 7.8, 80 mM KCl, 0.5 mM EDTA, 0.5 mM EGTA, 6% glycerol, 35 ng/ul poly-dIdC, 1% milk, 1 h, room temperature; Ap Aiptasia and Nv Nematostella (sea anemones) / Co Capsaspora / Aq Amphimedon (sponge) / Dm Drosophila / Hu human; RHD is the Rel homology domain; high values mean tight binding; conditions: dsDNA, one strand shown
T1 sequence: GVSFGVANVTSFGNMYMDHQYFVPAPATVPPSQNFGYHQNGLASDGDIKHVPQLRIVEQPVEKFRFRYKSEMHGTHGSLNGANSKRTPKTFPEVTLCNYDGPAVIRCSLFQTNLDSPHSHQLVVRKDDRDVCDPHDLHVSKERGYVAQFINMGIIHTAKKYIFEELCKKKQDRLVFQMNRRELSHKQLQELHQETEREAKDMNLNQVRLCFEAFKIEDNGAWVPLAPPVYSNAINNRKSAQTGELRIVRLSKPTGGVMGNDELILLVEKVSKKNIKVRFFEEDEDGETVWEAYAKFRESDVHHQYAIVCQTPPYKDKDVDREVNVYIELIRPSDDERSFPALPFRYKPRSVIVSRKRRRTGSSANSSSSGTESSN

Sequence | binding signal [z-score]
CCGATTAACATCAGGGGAAATGATGATGTTAATCGGGTCTTGATTCGCTTGACGCTGCTG | 2.27
CCGATTAACATCACAACTTCCCCTGATGTTAATCGGGTCTTGATTCGCTTGACGCTGCTG | 6.89
CCGATTAACATCACGGGGATTTATGATGTTAATCGGGTCTTGATTCGCTTGACGCTGCTG | 8.32
CCGATTAACATCAGGGACTCCCCTGATGTTAATCGGGTCTTGATTCGCTTGACGCTGCTG | 10.3
CCGATTAACATCAGGGAATTACCTGATGTTAATCGGGTCTTGATTCGCTTGACGCTGCTG | 8.83
CCGATTAACATCAGGGGGCAATATGATGTTAATCGGGTCTTGATTCGCTTGACGCTGCTG | 2.2
CCGATTAACATCACCCACCCCCCTGATGTTAATCGGGTCTTGATTCGCTTGACGCTGCTG | 4.19
CCGATTAACATCAAGGGAGTCCCTGATGTTAATCGGGTCTTGATTCGCTTGACGCTGCTG | 8.56
CCGATTAACATCACTTATCCCCCTGATGTTAATCGGGTCTTGATTCGCTTGACGCTGCTG | 2.71
CCGATTAACATCAGGACTCCCCCTGATGTTAATCGGGTCTTGATTCGCTTGACGCTGCTG | 8.9
CCGATTAACATCAGCATCCCCCCTGATGTTAATCGGGTCTTGATTCGCTTGACGCTGCTG | 4.52
CCGATTAACATCAAAAAGTCCCCTGATGTTAATCGGGTCTTGATTCGCTTGACGCTGCTG | 10
CCGATTAACATCAACAAAATCCCTGATGTTAATCGGGTCTTGATTCGCTTGACGCTGCTG | 6.66
CCGATTAACATCAAGGGGGTTTCTGATGTTAATCGGGTCTTGATTCGCTTGACGCTGCTG | 9.83
CCGATTAACATCAAAAATCCCCCTGATGTTAATCGGGTCTTGATTCGCTTGACGCTGCTG | 10.1
CCGATTAACATCAGACATTCCCCTGATGTTAATCGGGTCTTGATTCGCTTGACGCTGCTG | 4.78
CCGATTAACATCAGTATTTCCCATGATGTTAATCGGGTCTTGATTCGCTTGACGCTGCTG | 5.01
CCGATTAACATCAGGACATTCCCTGATGTTAATCGGGTCTTGATTCGCTTGACGCTGCTG | 3.89
CCGATTAACATCAGGGGTATTACTGATGTTAATCGGGTCTTGATTCGCTTGACGCTGCTG | 3.55
CCGATTAACATCAATACTTCCCCTGATGTTAATCGGGTCTTGATTCGCTTGACGCTGCTG | 7.81

Sequence | binding signal [z-score]
CCGATTAACATCAAATAATACCCTGATGTTAATCGGGTCTTGATTCGCTTGACGCTGCTG | 3.33
CCGATTAACATCAAATTTCCCACTGATGTTAATCGGGTCTTGATTCGCTTGACGCTGCTG | 3.33
CCGATTAACATCAGGGGGAAAAATGATGTTAATCGGGTCTTGATTCGCTTGACGCTGCTG | 4.64
CCGATTAACATCAAGGGGGATTATGATGTTAATCGGGTCTTGATTCGCTTGACGCTGCTG | 6.5
CCGATTAACATCAAGGGGGATTCTGATGTTAATCGGGTCTTGATTCGCTTGACGCTGCTG | 8.21
CCGATTAACATCAAGGGGGTTTATGATGTTAATCGGGTCTTGATTCGCTTGACGCTGCTG | 8.75
CCGATTAACATCAGAGACCCCCCTGATGTTAATCGGGTCTTGATTCGCTTGACGCTGCTG | 5.26
CCGATTAACATCAAGGGGGAATATGATGTTAATCGGGTCTTGATTCGCTTGACGCTGCTG | 4.64
CCGATTAACATCAAGGGGAATAATGATGTTAATCGGGTCTTGATTCGCTTGACGCTGCTG | 4.17
CCGATTAACATCAATTCTCCCCCTGATGTTAATCGGGTCTTGATTCGCTTGACGCTGCTG | 3.06
CCGATTAACATCAGGGGGGAATATGATGTTAATCGGGTCTTGATTCGCTTGACGCTGCTG | 5.21
CCGATTAACATCAGGATTACCCATGATGTTAATCGGGTCTTGATTCGCTTGACGCTGCTG | 2.52
CCGATTAACATCAACGAATTCCCTGATGTTAATCGGGTCTTGATTCGCTTGACGCTGCTG | 2.28
CCGATTAACATCACGTTTTCCCCTGATGTTAATCGGGTCTTGATTCGCTTGACGCTGCTG | 4.49
CCGATTAACATCAACGGATTCCCTGATGTTAATCGGGTCTTGATTCGCTTGACGCTGCTG | 5.42
CCGATTAACATCAGGGAAATCTATGATGTTAATCGGGTCTTGATTCGCTTGACGCTGCTG | 1.64
CCGATTAACATCAGGGGAAAGTATGATGTTAATCGGGTCTTGATTCGCTTGACGCTGCTG | 2.88
CCGATTAACATCAGGATTTACCCTGATGTTAATCGGGTCTTGATTCGCTTGACGCTGCTG | 5.15
CCGATTAACATCAAGGGAACTCCTGATGTTAATCGGGTCTTGATTCGCTTGACGCTGCTG | 5.67
CCGATTAACATCACGGGAAAATCTGATGTTAATCGGGTCTTGATTCGCTTGACGCTGCTG | 2.07

target: T2, GST-Aq-NF-kB (Amphimedon queenslandica, UniProt A9Y5G7 2-389); experiment: as above; conditions: dsDNA, one strand shown
T2 sequence: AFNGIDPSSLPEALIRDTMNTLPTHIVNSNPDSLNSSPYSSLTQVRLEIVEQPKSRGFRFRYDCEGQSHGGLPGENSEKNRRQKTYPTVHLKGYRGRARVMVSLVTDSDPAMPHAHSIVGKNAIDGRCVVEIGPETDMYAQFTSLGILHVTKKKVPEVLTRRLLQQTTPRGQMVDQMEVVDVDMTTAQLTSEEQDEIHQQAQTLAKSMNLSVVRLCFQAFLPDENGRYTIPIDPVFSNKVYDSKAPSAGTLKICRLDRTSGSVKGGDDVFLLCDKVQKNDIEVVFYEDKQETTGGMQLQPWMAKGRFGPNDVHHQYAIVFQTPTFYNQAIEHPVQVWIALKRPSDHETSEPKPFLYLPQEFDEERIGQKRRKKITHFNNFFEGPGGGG

Sequence | binding signal [z-score]
CCGATTAACATCAGGGGAAATGATGATGTTAATCGGGTCTTGATTCGCTTGACGCTGCTG | 4.43
CCGATTAACATCACAACTTCCCCTGATGTTAATCGGGTCTTGATTCGCTTGACGCTGCTG | 6.51
CCGATTAACATCACGGGGATTTATGATGTTAATCGGGTCTTGATTCGCTTGACGCTGCTG | 5.47
CCGATTAACATCAGGGACTCCCCTGATGTTAATCGGGTCTTGATTCGCTTGACGCTGCTG | 9.57
CCGATTAACATCAGGGAATTACCTGATGTTAATCGGGTCTTGATTCGCTTGACGCTGCTG | 9.49
CCGATTAACATCAGGGGGCAATATGATGTTAATCGGGTCTTGATTCGCTTGACGCTGCTG | 3.54
CCGATTAACATCACCCACCCCCCTGATGTTAATCGGGTCTTGATTCGCTTGACGCTGCTG | 3.84
CCGATTAACATCAAGGGAGTCCCTGATGTTAATCGGGTCTTGATTCGCTTGACGCTGCTG | 4.92
CCGATTAACATCACTTATCCCCCTGATGTTAATCGGGTCTTGATTCGCTTGACGCTGCTG | 3.72
CCGATTAACATCAGGACTCCCCCTGATGTTAATCGGGTCTTGATTCGCTTGACGCTGCTG | 9.21
CCGATTAACATCAGCATCCCCCCTGATGTTAATCGGGTCTTGATTCGCTTGACGCTGCTG | 4.67
CCGATTAACATCAAAAAGTCCCCTGATGTTAATCGGGTCTTGATTCGCTTGACGCTGCTG | 8.93
CCGATTAACATCAACAAAATCCCTGATGTTAATCGGGTCTTGATTCGCTTGACGCTGCTG | 3.47
CCGATTAACATCAAGGGGGTTTCTGATGTTAATCGGGTCTTGATTCGCTTGACGCTGCTG | 7.81
CCGATTAACATCAAAAATCCCCCTGATGTTAATCGGGTCTTGATTCGCTTGACGCTGCTG | 9.28
CCGATTAACATCAGACATTCCCCTGATGTTAATCGGGTCTTGATTCGCTTGACGCTGCTG | 6.59
CCGATTAACATCAGTATTTCCCATGATGTTAATCGGGTCTTGATTCGCTTGACGCTGCTG | 3.73
CCGATTAACATCAGGACATTCCCTGATGTTAATCGGGTCTTGATTCGCTTGACGCTGCTG | 6.9
CCGATTAACATCAGGGGTATTACTGATGTTAATCGGGTCTTGATTCGCTTGACGCTGCTG | 4.5
CCGATTAACATCAATACTTCCCCTGATGTTAATCGGGTCTTGATTCGCTTGACGCTGCTG | 5.35

Sequence | binding signal [z-score]
CCGATTAACATCAAATAATACCCTGATGTTAATCGGGTCTTGATTCGCTTGACGCTGCTG | 6.24
CCGATTAACATCAAATTTCCCACTGATGTTAATCGGGTCTTGATTCGCTTGACGCTGCTG | 4.27
CCGATTAACATCAGGGGGAAAAATGATGTTAATCGGGTCTTGATTCGCTTGACGCTGCTG | 5.88
CCGATTAACATCAAGGGGGATTATGATGTTAATCGGGTCTTGATTCGCTTGACGCTGCTG | 6.85
CCGATTAACATCAAGGGGGATTCTGATGTTAATCGGGTCTTGATTCGCTTGACGCTGCTG | 7.13
CCGATTAACATCAAGGGGGTTTATGATGTTAATCGGGTCTTGATTCGCTTGACGCTGCTG | 6.24
CCGATTAACATCAGAGACCCCCCTGATGTTAATCGGGTCTTGATTCGCTTGACGCTGCTG | 3.97
CCGATTAACATCAAGGGGGAATATGATGTTAATCGGGTCTTGATTCGCTTGACGCTGCTG | 6.45
CCGATTAACATCAAGGGGAATAATGATGTTAATCGGGTCTTGATTCGCTTGACGCTGCTG | 5.64
CCGATTAACATCAATTCTCCCCCTGATGTTAATCGGGTCTTGATTCGCTTGACGCTGCTG | 5.16
CCGATTAACATCAGGGGGGAATATGATGTTAATCGGGTCTTGATTCGCTTGACGCTGCTG | 6.44
CCGATTAACATCAGGATTACCCATGATGTTAATCGGGTCTTGATTCGCTTGACGCTGCTG | 3.19
CCGATTAACATCAACGAATTCCCTGATGTTAATCGGGTCTTGATTCGCTTGACGCTGCTG | 3.08
CCGATTAACATCACGTTTTCCCCTGATGTTAATCGGGTCTTGATTCGCTTGACGCTGCTG | 5.5
CCGATTAACATCAACGGATTCCCTGATGTTAATCGGGTCTTGATTCGCTTGACGCTGCTG | 2.97
CCGATTAACATCAGGGAAATCTATGATGTTAATCGGGTCTTGATTCGCTTGACGCTGCTG | 4.71
CCGATTAACATCAGGGGAAAGTATGATGTTAATCGGGTCTTGATTCGCTTGACGCTGCTG | 5.82
CCGATTAACATCAGGATTTACCCTGATGTTAATCGGGTCTTGATTCGCTTGACGCTGCTG | 6.67
CCGATTAACATCAAGGGAACTCCTGATGTTAATCGGGTCTTGATTCGCTTGACGCTGCTG | 4.45
CCGATTAACATCACGGGAAAATCTGATGTTAATCGGGTCTTGATTCGCTTGACGCTGCTG | 5.16
